# From PMC12670160, “A drug-repurposing screen of FDA- and EMA-approved drugs identifies two NF-κB inhibitors active against eumycetoma” (Journal of Antimicrobial Chemotherapy, 2025)
# Where a name gives a salt, the structure may show the parent alone. Read-outs that look alike come from different tables or passages of the source. About 130 (2.5%) of roughly 5,300 compounds showed an effect of 50% or more. The sample as a whole holds a higher share of strong results than the screen did.
# Test system: M. mycetomatis strain mm55
# Conditions: primary screen, metabolic activity vs growth control, 96 h, 2 µM, inhibitor
smiles,measurement,setting,value
"NC1=N[C@H]2[C@H](CCCCC(=O)O)SC[C@H]2N1 [ONC0003635, 2iminobiotin]",% viability,,86.51%
"O=C(O)c1ccccn1 [ONC0003765, picolinicacid]",% viability,,105.8%
"c1ccc(-c2ccc(CNc3nc(-c4ccccn4)nnc3-c3ccccc3)cc2)cc1 [ONC0001674, ml228]",% viability,,2.835%
"CCOc1nc2cccc(C(=O)OC(C)OC(=O)OC3CCCCC3)c2n1Cc1ccc(-c2ccccc2-c2nnn[nH]2)cc1 (stereo not drawn) [ONC0004302, candesartan cilextil]",% viability,,98.1%
"C=CC(=O)N1CCCC(n2c(=O)n(-c3ccc(Oc4ccccc4)cc3)c3c(N)ncnc32)C1 (stereo not drawn) [ONC0004392, ono4059]",% viability,,98.71%
"CCOC(=O)N1CSCC1C(=O)O (stereo not drawn) [ONC0002766, 3ethyl thiazolidine34dicarboxylate]",% viability,,97.19%
"O=C1O[C@@H](CO)[C@H](O)[C@@H](O)[C@@H]1O [ONC0003123, gluconolactone]",% viability,,67.77%
"Nc1nccc(/C=C/c2ccccc2)n1 [ONC0001621, tcn238]",% viability,,73.65%
"Cc1cc(O)c2c(c1)C(=O)c1cccc(O)c1C2=O [ONC0005265, chrysophanic acid chrysophanol]",% viability,,118.5%
"CCOC(=O)Nc1nc2ccccc2[nH]1 [ONC0004223, lobendazole]",% viability,,137.9%
"Cc1c[nH]c(-c2cnc(NCCNc3ccc(C#N)cn3)nc2-c2ccc(Cl)cc2Cl)n1 [ONC0004531, chir99021 ct99021 hcl]",% viability,,57.04%
"Cc1cn([C@@H]2C[C@@H](O)[C@H](CO)O2)c(=O)[nH]c1=O [ONC0004416, telbivudine sebivo tyzeka]",% viability,,98.41%
"CO[C@H](C(=O)[C@@H](O)[C@@H](C)O)[C@@H]1Cc2cc3cc(O[C@H]4C[C@@H](O[C@H]5C[C@@H](O)[C@H](O)[C@@H](C)O5)[C@@H](O)[C@@H](C)O4)c(C)c(O)c3c(O)c2C(=O)[C@H]1O[C@H]1C[C@@H](O[C@H]2C[C@@H](O[C@H]3C[C@](C)(O)[C@H](O)[C@@H](C)O3)[C@H](O)[C@@H](C)O2)[C@H](O)[C@@H](C)O1 [ONC0003516, plicamycin mithramycin]",% viability,,50.92%
"CC1=C(C(=O)O)N2C(=O)[C@@H](NC(=O)[C@H](N)C3=CCC=CC3)C2SC1 (stereo partly drawn) [ONC0000708, cephradine]",% viability,,86.49%
"O=C1Nc2c(ccc(Cl)c2Cl)C1=NO [ONC0002536, ns309]",% viability,,65.12%
"CC(O)c1cc(C(=O)N[C@@H](C)Cn2ccc(-c3ccc(C#N)c(Cl)c3)n2)[nH]n1 (stereo partly drawn) [ONC0005059, odm201]",% viability,,86.36%
"O=C(NC1CCNCC1)[C@@H]1CC[C@@H]2CN1C(=O)N2OS(=O)(=O)O [ONC0001257, relebactam]",% viability,,62.24%
"COc1ccc(C[C@H](C)NC[C@@H](O)c2ccc(O)c(NC=O)c2)cc1 [ONC0001548, formoterol]",% viability,,81.88%
"CN1C2C[C@H](OC(=O)[C@H](CO)c3ccccc3)C[C@@H]1[C@@H](O)C2 [ONC0003283, anisodamine hydrobromide]",% viability,,41.57%
"CCC(C)CC(C)CCCCCCCCC(=O)N[C@H]1C[C@@H](O)[C@@H](NCCN)NC(=O)[C@@H]2[C@@H](O)CCN2C(=O)[C@H]([C@H](O)CCN)NC(=O)[C@H]([C@@H](O)[C@H](O)c2ccc(O)cc2)NC(=O)[C@@H]2C[C@@H](O)CN2C(=O)[C@H]([C@@H](C)O)NC1=O (stereo partly drawn) [ONC0002201, caspofungin acetate]",% viability,,69.7%
"O=[N+]([O-])c1ccccc1S(=O)(=O)NC[C@H]1CC[C@H](CNCC2CCc3ccccc3C2)CC1 (stereo partly drawn) [ONC0000121, ntncb]",% viability,,80.22%
"CCCC(=O)Nc1ccc(OCC(O)CNC(C)C)c(C(C)=O)c1 (stereo not drawn) [ONC0003369, acebutolol hydrochloride]",% viability,,44.26%
"CC(C)(O)c1ccn2c(-c3ccc(F)c(-c4ccc(F)cc4C#N)c3)cnc2c1F [ONC0001920, tp003]",% viability,,78.09%
"O=C(O)Cc1ccc(OCCNC[C@H](O)c2ccccc2)cc1 [ONC0001068, zd2079]",% viability,,36.58%
"COc1cccc2c1C(=O)c1c(O)c3c(c(O)c1C2=O)C[C@@](O)(C(=O)CO)C[C@@H]3O[C@H]1C[C@H](N)[C@@H](O)[C@H](C)O1 [ONC0004636, epirubicin hydrochloride]",% viability,,92.65%
"CN1c2c(nc(N)[nH]c2=O)NC[C@@H]1CNc1ccc(C(=O)N[C@@H](CCC(=O)O)C(=O)O)cc1 [ONC0002220, levomefolate calcium]",% viability,,182.5%
"CC(C)c1cc(CNc2nc(Nc3cc(C4CC4)[nH]n3)cc(N3CCN(C)CC3)n2)on1 [ONC0000976, xl228]",% viability,,85.75%
"CCCCCCCCCCCCCCCC(=O)OC1C(SC)OC(C(NC(=O)C2CC(CCC)CN2C)C(C)Cl)C(O)C1O (stereo not drawn) [ONC0004643, clindamycin palmitate hcl]",% viability,,84.71%
"COc1ccc([C@]2(O)CC[C@@H](N3CC[C@@H](NC(=O)CNC(=O)c4cccc(C(F)(F)F)c4)C3)CC2)cn1 [ONC0000726, incb 3284]",% viability,,81.5%
"CC(C)Oc1cccc(CC(=O)N2CCC[C@](CC[N+]34CCC(c5ccccc5)(CC3)CC4)(c3ccc(Cl)c(Cl)c3)C2)c1 [ONC0001589, sr140333]",% viability,,65.88%
"O=C(O)CN(CCN(CC(=O)O)CC(=O)O)CCN(CC(=O)O)CC(=O)O [ONC0005432, gadopenteticacid]",% viability,Madurella mycetomatis metabolic activity at 2µM (%),103.1%
"CCN(CC)C(=O)Nc1ccc(OCC(O)CNC(C)(C)C)c(C(C)=O)c1 (stereo not drawn) [ONC0002160, celiprolol]",% viability,,87.56%
"CC(=O)N[C@H]1[C@H]([C@H](O)[C@H](O)CO)OC(C(=O)O)=C[C@@H]1N=C(N)N [ONC0004525, zanamivir relenza]",% viability,,62.68%
"C=C1NCC[C@@H](C(=O)O)N1 [ONC0005375, ectoinezwitterion]",% viability,,125.4%
"O=CN1CCC(C(=O)NCCN2CCC(=C3c4ccccc4C=Cc4ccccc43)CC2)CC1 [ONC0001856, at1015]",% viability,,84.57%
"Cc1c(N)nc([C@H](CC(N)=O)NC[C@H](N)C(N)=O)nc1C(=O)N[C@H](C(=O)N[C@H](C)[C@@H](O)[C@H](C)C(=O)N[C@H](C(=O)NCCc1nc(-c2nc(C(=O)NCCC[S+](C)C)cs2)cs1)[C@@H](C)O)[C@@H](O[C@@H]1O[C@@H](CO)[C@@H](O)[C@H](O)[C@@H]1O[C@H]1O[C@H](CO)[C@@H](O)[C@H](OC(N)=O)[C@@H]1O)c1c[nH]cn1 [ONC0004316, bleomycin sulfate]",% viability,,4.137%
"COc1cccc2c1C(=O)c1c(O)c3c(c(O)c1C2=O)C[C@@](O)(C(C)=O)C[C@@H]3O[C@H]1C[C@H](N)[C@H](O)[C@H](C)O1 [ONC0001686, daunorubicin]",% viability,,72.25%
"C1=C/COCc2cc(ccc2OCCN2CCCC2)Nc2nccc(n2)-c2cccc(c2)COC/1 [ONC0004380, pacritinib sb1518]",% viability,,107.6%
"O=c1[nH]c(=O)n([C@H]2C[C@H](O)[C@@H](CO)O2)cc1Br [ONC0001774, 5brdu]",% viability,,105.2%
"CCOC(=O)Nc1ccc(NCc2ccc(F)cc2)nc1N.O=C(O)/C=C\C(=O)O [ONC0001304, flupirtine maleate]",% viability,,68.53%
"O=C(Oc1cccc2cccnc12)c1ccccc1 [ONC0003987, benzoxiquine]",% viability,,75.23%
"Cc1c(C(=O)NCc2cccnc2)nn(-c2ccc(Cl)cc2Cl)c1-c1ccc(Cl)cc1 [ONC0001432, mj15]",% viability,,60.06%
"CC1=CC(=O)NS(=O)(=O)O1 [ONC0005569, acesulfame potassium]",% viability,,46%
"C[N+]1([O-])C2CCC1CC(OC(=O)C(CO)c1ccccc1)C2 (stereo not drawn) [ONC0004212, atropine oxide]",% viability,,82.92%
"CC[C@]12CCCN3CCc4c(n(c5ccccc45)C(=O)C1)[C@@H]32 [ONC0003441, eburnamonine]",% viability,,44.28%
"CCS(=O)(=O)N(C)[C@H]1c2cc(C#N)ccc2OC(C)(C)[C@@H]1O [ONC0002693, chromanol293b3r4s]",% viability,,103.9%
"CCC(C/C=C/c1ccccc1)(c1ccccc1)N(C)CC1CC1 (stereo not drawn) [ONC0003075, igmesine]",% viability,,61.21%
Cc1ccc(S(=O)(=O)/C=C/C#N)cc1 [bay117082],% viability,,112.1%
"C[C@@H]1CC2C3CCC4=CC(=O)C=C[C@]4(C)[C@@]3(F)[C@@H](O)C[C@]2(C)[C@@]1(O)C(=O)CO (stereo partly drawn) [ONC0000416, dexamethasone]",% viability,,62.67%
"Cc1cc(C)c(NC(=O)N(Cc2ccc3c(c2)Cc2ccccc2-3)C2CCCCCC2)c(C)c1 [ONC0000194, ym750]",% viability,,45.17%
"Cc1c(S(=O)(=O)O)oc2c1C(=O)C(=O)c1c-2ccc2c1CCCC2(C)C [ONC0003377, sodiumtanshinoneiiasulfonate]",% viability,,55.5%
"CCNC(=O)[C@@H]1CCCN1C(=O)[C@H](CCCNC(=N)N)NC(=O)[C@H](CC(C)C)NC(=O)[C@@H](C)NC(=O)[C@H](Cc1ccc(O)cc1)NC(=O)[C@H](CO)NC(=O)[C@H](Cc1c[nH]c2ccccc12)NC(=O)[C@H](Cc1c[nH]cn1)NC(=O)[C@@H]1CCC(=O)N1 [ONC0002202, alarelin acetate]",% viability,,212.3%
C/C(=N\NC(=S)N1CCC1)c1ccccn1 [nsc319726],% viability,,6.057%
"CCN(CCCOc1ccc2c(Nc3cc(CC(=O)Nc4cccc(F)c4)n[nH]3)ncnc2c1)CCOP(=O)(O)O [ONC0002222, azd1152]",% viability,,73.5%
"O=C(O)/C=C\c1c[nH]cn1 [ONC0002668, cisurocanic acid]",% viability,,45.73%
"C=C(NNC(=S)NNC(=S)Nc1ccccc1Cl)c1ccccn1 [ONC0001982, n2chlorophenyl22e212pyridinylethylidenehydrazinocarbothioylhydrazinecarbothioamide]",% viability,,78.69%
"CCCN1C[C@@H](NS(=O)(=O)N(CC)CC)C[C@@H]2Cc3c(O)cccc3C[C@H]21 [ONC0000942, quinagolide hydrochloride]",% viability,,65.37%
"Cc1oc(=O)oc1COC(=O)C1=C([C@H]2CCCO2)S[C@@H]2[C@@H]([C@@H](C)O)C(=O)N12 [ONC0001072, faropenem daloxate]",% viability,,41.67%
"COC(=O)C1=C(C)NC(C)=C(C(=O)O[C@@H]2CCCN(Cc3ccccc3)C2)[C@@H]1c1cccc([N+](=O)[O-])c1 (racemic) [ONC0004618, benidipine hydrochloride]",% viability,,66.69%
"CC[C@]12CCCN3CCc4c(n(c5ccccc45)[C@@](O)(C(=O)OC)C1)[C@@H]32 [ONC0003425, vincamine]",% viability,,89.22%
"NC(=O)c1nc[nH]c1O [ONC0003682, 5hydroxy1himidazole4carboxamide]",% viability,,60.3%
"COc1ccc(/C=C/CCCCOc2ccc(C(=O)c3cccc(C(=O)O)c3)cc2CCC(=O)O)cc1 [ONC0003815, ly223982]",% viability,,21.75%
"COc1ccc(/C=C/C(=O)O)cc1 [ONC0003824, trans4methoxycinnamicacid]",% viability,,65.15%
